{"source": "PubChem BioAssay AID1159580", "about": "(chemical genetic matrix, 2015)", "test": "chemical genetic growth profiling, strain panel (AID 1159580);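 note: tested at 20 µM; growth read once vehicle control cultures reached saturation at 30 °C; 1 = growth at the plate median or of vehicle wells; lower values mean less growth of the strain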", "settings": "growth OD", "note": "The campaign covered roughly 5,500 compounds. About 2,000 (36%) were called active. About 18% were inconclusive and are not listed. This is one part of the list. Values without a mark were called inactive. Cut-off read from the data, not from the text of the source: active = normalized growth mostly below about 0.91 (no sharp cut-off); inconclusive = no clear call, values can overlap the other calls; inactive = mostly above about 0.92."}
{"smiles": "C=CC(C)(O)CC/C=C(\\C)CCC=C(C)C", "note": "(stereo not drawn)", "values": [{"measurement": "normalized growth", "setting": "S. cerevisiae deletion strains, locus YKL009W, strain mrt4, stronger effect = lower value", "value": 0.952}, {"measurement": "normalized growth", "setting": "S. cerevisiae deletion strains, locus YKL068W, stronger effect = lower value", "value": 0.994}, {"measurement": "normalized growth", "setting": "S. cerevisiae deletion strains, locus YKL085W, strain MDH1 (second series), stronger effect = lower value", "value": 0.996}, {"measurement": "normalized growth", "setting": "S. cerevisiae deletion strains, locus YKL085W, strain MDH1, stronger effect = lower value", "value": 0.996}, {"measurement": "normalized growth", "setting": "S. cerevisiae deletion strains, locus YKL160W, strain elf1, stronger effect = lower value", "value": 0.903}, {"measurement": "normalized growth", "setting": "S. cerevisiae deletion strains, locus YKL190W, strain CNB1, stronger effect = lower value", "value": 0.97}, {"measurement": "normalized growth", "setting": "S. cerevisiae deletion strains, locus YKR001C, strain vps1, stronger effect = lower value", "value": 1}, {"measurement": "normalized growth", "setting": "S. cerevisiae deletion strains, locus YKR026C, strain gcn3, stronger effect = lower value", "value": 0.951}, {"measurement": "normalized growth", "setting": "S. cerevisiae deletion strains, locus YKR091W, strain srl3, stronger effect = lower value", "value": 0.97}, {"measurement": "normalized growth", "setting": "S. cerevisiae deletion strains, locus YLL001W, strain dnm1, stronger effect = lower value", "value": 0.978}, {"measurement": "normalized growth", "setting": "S. cerevisiae deletion strains, locus YLL026W, stronger effect = lower value", "value": 0.972}, {"measurement": "normalized growth", "setting": "S. cerevisiae deletion strains, locus YLL041C, strain sdh2, stronger effect = lower value", "value": 0.973}, {"measurement": "normalized growth", "setting": "S. cerevisiae deletion strains, locus YLR027C, strain aat2, stronger effect = lower value", "value": 0.967}, {"measurement": "normalized growth", "setting": "S. cerevisiae deletion strains, locus YLR039C, strain RIC1, stronger effect = lower value", "value": 0.882}, {"measurement": "normalized growth", "setting": "S. cerevisiae deletion strains, locus YLR058C, strain SHM2, stronger effect = lower value", "value": 0.949}, {"measurement": "normalized growth", "setting": "S. cerevisiae deletion strains, locus YLR102C, strain apc9, stronger effect = lower value", "value": 1}, {"measurement": "normalized growth", "setting": "S. cerevisiae deletion strains, locus YLR113W, strain HOG1, stronger effect = lower value", "value": 0.868}, {"measurement": "normalized growth", "setting": "S. cerevisiae deletion strains, locus YLR221C, strain rsa3, stronger effect = lower value", "value": "0.9 (active)"}, {"measurement": "normalized growth", "setting": "S. cerevisiae deletion strains, locus YLR258W, strain gsy2, stronger effect = lower value", "value": 0.966}, {"measurement": "normalized growth", "setting": "S. cerevisiae deletion strains, locus YLR262C, strain YPT6 (second series), stronger effect = lower value", "value": "0.842 (active)"}, {"measurement": "normalized growth", "setting": "S. cerevisiae deletion strains, locus YLR262C, strain YPT6, stronger effect = lower value", "value": 0.926}, {"measurement": "normalized growth", "setting": "S. cerevisiae deletion strains, locus YLR268W, strain sec22, stronger effect = lower value", "value": 1}, {"measurement": "normalized growth", "setting": "S. cerevisiae deletion strains, locus YLR320W, strain mms22, stronger effect = lower value", "value": "0.846 (active)"}, {"measurement": "normalized growth", "setting": "S. cerevisiae deletion strains, locus YLR330W, strain CHS5, stronger effect = lower value", "value": 0.925}, {"measurement": "normalized growth", "setting": "S. cerevisiae deletion strains, locus YLR342W, strain FKS1 (second series), stronger effect = lower value", "value": 0.878}, {"measurement": "normalized growth", "setting": "S. cerevisiae deletion strains, locus YLR342W, strain FKS1, stronger effect = lower value", "value": 0.974}, {"measurement": "normalized growth", "setting": "S. cerevisiae deletion strains, locus YLR357W, strain rsc2, stronger effect = lower value", "value": "0.81 (active)"}, {"measurement": "normalized growth", "setting": "S. cerevisiae deletion strains, locus YLR370C, strain arc18, stronger effect = lower value", "value": 0.921}, {"measurement": "normalized growth", "setting": "S. cerevisiae deletion strains, locus YLR371W, strain rom2, stronger effect = lower value", "value": 0.962}, {"measurement": "normalized growth", "setting": "S. cerevisiae deletion strains, locus YLR384C, strain iki3, stronger effect = lower value", "value": 0.98}, {"measurement": "normalized growth", "setting": "S. cerevisiae deletion strains, locus YLR418C, strain cdc73, stronger effect = lower value", "value": 0.911}, {"measurement": "normalized growth", "setting": "S. cerevisiae deletion strains, locus YML016C, strain PPZ1, stronger effect = lower value", "value": 0.996}, {"measurement": "normalized growth", "setting": "S. cerevisiae deletion strains, locus YML032C, strain rad52, stronger effect = lower value", "value": 0.926}, {"measurement": "normalized growth", "setting": "S. cerevisiae deletion strains, locus YML120C, strain ndi1, stronger effect = lower value", "value": 0.919}, {"measurement": "normalized growth", "setting": "S. cerevisiae deletion strains, locus YML124C, strain tub3, stronger effect = lower value", "value": 1.01}, {"measurement": "normalized growth", "setting": "S. cerevisiae deletion strains, locus YMR058W, strain fet3, stronger effect = lower value", "value": 0.95}, {"measurement": "normalized growth", "setting": "S. cerevisiae deletion strains, locus YMR078C, strain ctf18, stronger effect = lower value", "value": 1.01}, {"measurement": "normalized growth", "setting": "S. cerevisiae deletion strains, locus YMR125W, strain sto1, stronger effect = lower value", "value": "0.828 (active)"}, {"measurement": "normalized growth", "setting": "S. cerevisiae deletion strains, locus YMR129W, stronger effect = lower value", "value": 0.967}, {"measurement": "normalized growth", "setting": "S. cerevisiae deletion strains, locus YMR205C, strain PFK2, stronger effect = lower value", "value": 0.911}, {"measurement": "normalized growth", "setting": "S. cerevisiae deletion strains, locus YMR223W, strain ubp8, stronger effect = lower value", "value": 0.957}, {"measurement": "normalized growth", "setting": "S. cerevisiae deletion strains, locus YMR231W, strain pep5, stronger effect = lower value", "value": 0.999}, {"measurement": "normalized growth", "setting": "S. cerevisiae deletion strains, locus YMR307W, strain GAS1, stronger effect = lower value", "value": 0.621}, {"measurement": "normalized growth", "setting": "S. cerevisiae deletion strains, locus YNL067W, strain RPL9B, stronger effect = lower value", "value": 0.943}, {"measurement": "normalized growth", "setting": "S. cerevisiae deletion strains, locus YNL071W, strain lat1, stronger effect = lower value", "value": "0.85 (active)"}, {"measurement": "normalized growth", "setting": "S. cerevisiae deletion strains, locus YNL153C, strain GIM3, stronger effect = lower value", "value": 0.921}, {"measurement": "normalized growth", "setting": "S. cerevisiae deletion strains, locus YNL183C, strain NPR1, stronger effect = lower value", "value": 0.948}, {"measurement": "normalized growth", "setting": "S. cerevisiae deletion strains, locus YNL209W, strain ssb2, stronger effect = lower value", "value": 0.977}, {"measurement": "normalized growth", "setting": "S. cerevisiae deletion strains, locus YNL233W, strain BNI4, stronger effect = lower value", "value": "0.788 (active)"}, {"measurement": "normalized growth", "setting": "S. cerevisiae deletion strains, locus YNL248C, strain rpa49, stronger effect = lower value", "value": "0.883 (active)"}, {"measurement": "normalized growth", "setting": "S. cerevisiae deletion strains, locus YNL250W, strain rad50, stronger effect = lower value", "value": 0.994}, {"measurement": "normalized growth", "setting": "S. cerevisiae deletion strains, locus YNL271C, strain bni1, stronger effect = lower value", "value": 1}, {"measurement": "normalized growth", "setting": "S. cerevisiae deletion strains, locus YNL298W, strain CLA4, stronger effect = lower value", "value": 0.951}, {"measurement": "normalized growth", "setting": "S. cerevisiae deletion strains, locus YNL307C, strain MCK1, stronger effect = lower value", "value": 1}, {"measurement": "normalized growth", "setting": "S. cerevisiae deletion strains, locus YNL322C, strain KRE1 (second series), stronger effect = lower value", "value": 0.993}, {"measurement": "normalized growth", "setting": "S. cerevisiae deletion strains, locus YNR049C, strain mso1, stronger effect = lower value", "value": 0.966}, {"measurement": "normalized growth", "setting": "S. cerevisiae deletion strains, locus YNR052C, strain pop2, stronger effect = lower value", "value": 0.933}, {"measurement": "normalized growth", "setting": "S. cerevisiae deletion strains, locus YOL006C, strain TOP1, stronger effect = lower value", "value": 0.816}, {"measurement": "normalized growth", "setting": "S. cerevisiae deletion strains, locus YOL012C, strain htz1", "value": 0.833}, {"measurement": "normalized growth", "setting": "S. cerevisiae deletion strains, locus YOL147C, strain pex11, stronger effect = lower value", "value": 0.987}, {"measurement": "normalized growth", "setting": "S. cerevisiae deletion strains, locus YOR001W, strain rrp6, stronger effect = lower value", "value": "0.887 (active)"}, {"measurement": "normalized growth", "setting": "S. cerevisiae deletion strains, locus YOR061W, strain CKA2, stronger effect = lower value", "value": 0.977}, {"measurement": "normalized growth", "setting": "S. cerevisiae deletion strains, locus YOR069W, strain VPS5, stronger effect = lower value", "value": 0.984}, {"measurement": "normalized growth", "setting": "S. cerevisiae deletion strains, locus YOR070C, strain gyp1, stronger effect = lower value", "value": 0.981}, {"measurement": "normalized growth", "setting": "S. cerevisiae deletion strains, locus YOR080W, strain dia2, stronger effect = lower value", "value": 0.972}, {"measurement": "normalized growth", "setting": "S. cerevisiae deletion strains, locus YOR083W, strain WHI5, stronger effect = lower value", "value": "0.882 (active)"}, {"measurement": "normalized growth", "setting": "S. cerevisiae deletion strains, locus YOR106W, strain vam3, stronger effect = lower value", "value": 0.881}, {"measurement": "normalized growth", "setting": "S. cerevisiae deletion strains, locus YOR136W, strain idh2, stronger effect = lower value", "value": 1.01}, {"measurement": "normalized growth", "setting": "S. cerevisiae deletion strains, locus YOR144C, strain elg1, stronger effect = lower value", "value": 0.999}, {"measurement": "normalized growth", "setting": "S. cerevisiae deletion strains, locus YOR184W, strain ser1, stronger effect = lower value", "value": 0.941}, {"measurement": "normalized growth", "setting": "S. cerevisiae deletion strains, locus YOR231W, strain MKK1, stronger effect = lower value", "value": 0.873}, {"measurement": "normalized growth", "setting": "S. cerevisiae deletion strains, locus YOR265W, strain rbl2, stronger effect = lower value", "value": 0.983}, {"measurement": "normalized growth", "setting": "S. cerevisiae deletion strains, locus YOR270C, strain vph1, stronger effect = lower value", "value": "0.757 (active)"}, {"measurement": "normalized growth", "setting": "S. cerevisiae deletion strains, locus YOR290C, strain snf2, stronger effect = lower value", "value": 0.875}, {"measurement": "normalized growth", "setting": "S. cerevisiae deletion strains, locus YOR316C, strain cot1, stronger effect = lower value", "value": 0.997}, {"measurement": "normalized growth", "setting": "S. cerevisiae deletion strains, locus YPL051W, strain arl3, stronger effect = lower value", "value": "0.907 (active)"}, {"measurement": "normalized growth", "setting": "S. cerevisiae deletion strains, locus YPL055C, strain LGE1, stronger effect = lower value", "value": 0.88}, {"measurement": "normalized growth", "setting": "S. cerevisiae deletion strains, locus YPL078C, strain atp4, stronger effect = lower value", "value": "0.863 (active)"}, {"measurement": "normalized growth", "setting": "S. cerevisiae deletion strains, locus YPL106C, strain sse1, stronger effect = lower value", "value": "0.793 (active)"}, {"measurement": "normalized growth", "setting": "S. cerevisiae deletion strains, locus YPL240C, strain hsp82, stronger effect = lower value", "value": 0.96}, {"measurement": "normalized growth", "setting": "S. cerevisiae deletion strains, locus YPL241C, strain CIN2, stronger effect = lower value", "value": 1}, {"measurement": "normalized growth", "setting": "S. cerevisiae deletion strains, locus YPL256C, strain CLN2, stronger effect = lower value", "value": 0.838}, {"measurement": "normalized growth", "setting": "S. cerevisiae deletion strains, locus YPR119W, strain clb2, stronger effect = lower value", "value": 1.02}, {"measurement": "normalized growth", "setting": "S. cerevisiae deletion strains, locus YPR141C, strain kar3, stronger effect = lower value", "value": 1}, {"measurement": "normalized growth", "setting": "S. cerevisiae deletion strains, locus YPR163C, strain tif3, stronger effect = lower value", "value": 1.02}, {"measurement": "normalized growth", "setting": "S. cerevisiae deletion strains, locus YPR167C, strain met16, stronger effect = lower value", "value": 0.988}, {"measurement": "normalized growth", "setting": "S. cerevisiae deletion strains, strain wtn01, stronger effect = lower value", "value": 0.99}, {"measurement": "normalized growth", "setting": "S. cerevisiae strains, strain wild type, stronger effect = lower value", "value": 0.924}]}
